Test in all cases: NCI-60 one-dose screen, 48 h (100 = growth as untreated, 0 = no growth, -100 = all killed)
One experiment relates to T-47D breast. As to conditions: 10 µM.
The test system of a further experiment is BT-549 breast. As to conditions: 10 µM.
A further experiment deals with MDA-MB-435 melanoma. As to conditions: 10 µM.
Another experiment has as its system SW-620 colon. As to conditions: 10 µM.
The test system of the next experiment is MCF7 breast. As to conditions: 10 µM unless noted.
A further experiment concerns HCT-116 colon. As to conditions: 10 µM.
A further experiment deals with HCC-2998 colon. As to conditions: 10 µM.
In the next experiment the test system is KM12 colon. As to conditions: 10 µM.

Each structure is given as a SMILES string. Compounds without any hit were thinned out: in the full panel of roughly 83,000, 20% have a hit.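 Cell lines were cultured in 96-well plates, exposed to a single compound concentration, and assessed for percent growth 48 hours later.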 A number with no mark means an inactive call. Activity calls are given as the source filed them. Rule for the calls: active = growth percent below 10; inactive = the rest.

As for `O=C(O)CCC(=O)OC(C1CO1)C(OC(=O)CCC(=O)O)C1CO1` (centres undefined), the growth in the experiment on T-47D breast is 94%; in the experiment with BT-549 breast it was 108%; with MDA-MB-435 melanoma, 103%; with SW-620 colon it was 106%; in the experiment with MCF7 breast it was 90.6%; with HCT-116 colon, 99.2%. The growth is 108% in the experiment with HCC-2998 colon and 101% with KM12 colon.

`CC1C(=O)c2ccccc2CC1C(=O)O` (centres undefined): the growth in the experiment on T-47D breast is 102%; with BT-549 breast, 105%; with MDA-MB-435 melanoma it was 108%; in the experiment on SW-620 colon, 115%; in the experiment on MCF7 breast, 99.3%; in the experiment with HCT-116 colon, 110%. The growth in the experiment on HCC-2998 colon was 89.7%; in the experiment with KM12 colon it was 123%.

For `O=C(O)CCCc1ccccc1`, the growth in the experiment on T-47D breast was 101%; in the experiment on BT-549 breast it was 105%; with MDA-MB-435 melanoma it was 98.9%; in the experiment on SW-620 colon it was 111%; in the experiment with MCF7 breast, 104%; in the experiment on HCT-116 colon, 104%. Further, the growth is 107% with HCC-2998 colon and 114% with KM12 colon.

As for `CCCCCC(C)(CC(=O)O)CC(=O)O`, the growth in the experiment with T-47D breast was 104%; in the experiment with BT-549 breast, 113%; with MDA-MB-435 melanoma, 107%; in the experiment with SW-620 colon, 106%; in the experiment with MCF7 breast, 90%; with HCT-116 colon, 112%. Further, the growth is 113% in the experiment on HCC-2998 colon and 115% in the experiment on KM12 colon.

As to `Cc1cc2nc(CO)[nH]c2cc1C`, the growth in the experiment with T-47D breast was 124%; in the experiment on BT-549 breast, 105%; in the experiment with MDA-MB-435 melanoma, 109%; in the experiment on SW-620 colon, 103%; with MCF7 breast, 120%; with HCT-116 colon it was 108%. For the same molecule, the growth in the experiment on HCC-2998 colon was 109%; in the experiment on KM12 colon it was 103%.

With `COc1cc([C@@H]2c3cc4c(cc3[C@H](O)[C@H]3COC(=O)[C@H]23)OCO4)cc(OC)c1OC`, the growth in the experiment with T-47D breast was 65.5%; with BT-549 breast, 7.33% (active); in the experiment on MDA-MB-435 melanoma, -30.3% (active); with SW-620 colon, 24.5%; in the experiment on MCF7 breast, 5.76% (active); with HCT-116 colon, 2.8% (active). In addition, the results for the growth in the experiment on HCC-2998 colon and with KM12 colon were -4.87% (active) and -4.78% (active), respectively.

Regarding `Nc1ccc(N=Nc2ccc(S(=O)(=O)O)cc2)c2ccccc12`, the growth was 57.3% with T-47D breast; 102% in the experiment on BT-549 breast; 98.6% in the experiment with MDA-MB-435 melanoma; 88.7% in the experiment on SW-620 colon; 91.4% with MCF7 breast; 89% with HCT-116 colon. Further, the growth with HCC-2998 colon is 88.3%; with KM12 colon, 99.2%.

With `O=C(Nc1cccc(NC(=O)Nc2cc(C(F)(F)F)ccc2Cl)c1)Nc1cc(C(F)(F)F)ccc1Cl`, the growth in the experiment with T-47D breast is 8.32% (active); with BT-549 breast it was 17.8%; with MDA-MB-435 melanoma, 12.8%; with SW-620 colon it was 13.5%; in the experiment on MCF7 breast it was 6.53% (active); with HCT-116 colon, 13.2%. For the same molecule, the growth in the experiment on HCC-2998 colon was 37.6%; in the experiment on KM12 colon, 12.1%.

As to `O=[N+]([O-])c1ccc(-c2ncc(-c3ccc(Br)cc3)o2)cc1`, the growth with T-47D breast was 94.7%; with BT-549 breast, 113%; with MDA-MB-435 melanoma, 108%; in the experiment with SW-620 colon, 93.5%; in the experiment with MCF7 breast, 87.4%; in the experiment on HCT-116 colon, 91.4%. The figures for the growth in the experiment with HCC-2998 colon and in the experiment with KM12 colon were 88.2% and 119%, respectively.

Take `COc1cccc(O)c1O`: the growth is 84.1% in the experiment on T-47D breast; 82.3% in the experiment with BT-549 breast; 6.89% (active) in the experiment with MDA-MB-435 melanoma; 42.6% in the experiment on SW-620 colon; 20.2% in the experiment on MCF7 breast; 98.6% in the experiment with HCT-116 colon. In addition, the growth with HCC-2998 colon was 99.8%; with KM12 colon, 52.6%.

For the molecule `Cc1ccc(C(O)C2CC2)cc1` (centres undefined), the growth in the experiment on T-47D breast is 97.4%; in the experiment on BT-549 breast, 107%; in the experiment with MDA-MB-435 melanoma, 103%; in the experiment with SW-620 colon, 100%; with MCF7 breast, 104%; in the experiment on HCT-116 colon it was 107%. Besides, the results for the growth with HCC-2998 colon and with KM12 colon were 113% and 107%, respectively.

With `Nc1ncnc2c1nc(N)n2C1OC(CO)C(O)C1O` (centres undefined), the growth is -46.3% (active) with T-47D breast; -83.6% (active) with BT-549 breast; -80.3% (active) with MDA-MB-435 melanoma; -11.8% (active) in the experiment with SW-620 colon; -20.5% (active) with MCF7 breast; 1.19% (active) in the experiment on HCT-116 colon. Further, the growth with HCC-2998 colon is -82% (active); in the experiment with KM12 colon, -77.3% (active).

For the molecule `CC12CC3CC1C(C(=O)O2)C3C(=O)O` (centres undefined), the growth with T-47D breast is 108%; in the experiment with BT-549 breast, 122%; in the experiment with MDA-MB-435 melanoma, 109%; with SW-620 colon it was 102%; with MCF7 breast it was 108%; in the experiment with HCT-116 colon, 118%. The growth in the experiment with HCC-2998 colon is 95.8%; in the experiment with KM12 colon it was 101%.

As to `CCC/C=C(/C(C)=O)C(=O)OCC`, the growth in the experiment with T-47D breast was 107%; in the experiment on BT-549 breast, 112%; in the experiment on MDA-MB-435 melanoma, 108%; with SW-620 colon, 106%; in the experiment with MCF7 breast it was 114%; with HCT-116 colon, 109%. Moreover, the growth with HCC-2998 colon is 7.66% (active); in the experiment with KM12 colon it was 102%.

As for `Cc1c(O)cnc2nn(-c3ccccc3)c(=N)n12`, the growth is 100% in the experiment on T-47D breast; 108% in the experiment with BT-549 breast; 107% with MDA-MB-435 melanoma; 102% in the experiment with SW-620 colon; 97.5% in the experiment with MCF7 breast; 101% with HCT-116 colon. For the same molecule, the growth was 98.4% in the experiment with HCC-2998 colon and 95.8% in the experiment on KM12 colon.

`N#CCc1ccc([N+](=O)[O-])cc1`: the growth in the experiment on T-47D breast was 98.6%; in the experiment with BT-549 breast, 102%; with MDA-MB-435 melanoma, 114%; in the experiment with SW-620 colon it was 94.5%; in the experiment on MCF7 breast it was 89.8%; in the experiment with HCT-116 colon, 109%. Also, the growth in the experiment on HCC-2998 colon was 101%; with KM12 colon, 109%.

On to `CC(C)(N)COS(=O)(=O)O`, for which the growth in the experiment on T-47D breast is 108%; in the experiment on BT-549 breast it was 100%; with MDA-MB-435 melanoma it was 94.6%; in the experiment on SW-620 colon, 101%; in the experiment with MCF7 breast, 95.5%; with HCT-116 colon, 95.4%. Moreover, the growth in the experiment on HCC-2998 colon was 112%; with KM12 colon, 99.1%.

In the case of `CO[C@H]1C[C@@H]2CC[C@@H](C)[C@@](O)(O2)C(=O)C(=O)N2CCCC[C@H]2C(=O)O[C@H]([C@H](C)C[C@@H]2CC[C@@H](O)[C@H](OC)C2)CC(=O)[C@H](C)C=C(C)[C@@H](O)[C@@H](OC)C(=O)[C@H](C)C[C@H](C)/C=C/C=C/C=C1C`, the growth is 19.4% in the experiment with T-47D breast; 15.6% with BT-549 breast; 49% with MDA-MB-435 melanoma; 58% in the experiment with SW-620 colon; 23.8% in the experiment on MCF7 breast; 31.1% with HCT-116 colon. Besides, the growth is 146% in the experiment with HCC-2998 colon and 60.9% in the experiment with KM12 colon.
